High-throughput results (PubChem)
Most compounds without a hit are left out; they make up all but 20% or so of the library.
Pf growth 48h: Primary qHTS for delayed death inhibitors of the malarial parasite plastid, 48 hour incubation | P. falciparum luciferase growth in erythrocytes, 48 h | Potency, µM (top dose mostly 28.7 µM), for the others: at the highest dose activity change, negative = inhibition, usual class: inhibitors | 310,000 compounds, 5.9% hits | AID 504832, 2011; note: potency is the fitted concentration of half-maximal effect; % is set by controls: 0 for no effect and ±100 for the full control effect
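Parasite viability was followed by luminescence of a genomically integrated firefly luciferase. Cultures held 0.1% parasitemia at 2% hematocrit (final), incubated under 5% CO2 at 37 C.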
Pf growth 96h: Primary qHTS for delayed death inhibitors of the malarial parasite plastid, 96 hour incubation. P. falciparum luciferase reporter growth, 96 h. Potency, µM (series often up to 28.7 µM), for the others: top-dose activity change, negative = inhibition, usual class: inhibitors. 320,000 compounds, 6.9% hits. AID 504834, 2011; note: potency is the fitted concentration of half-maximal effect; % is set by controls: 0 for no effect and ±100 for the full control effect
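Luminescence readout: decreased luciferase signal marks inhibited growth of reporter-expressing P. falciparum in infected red cells (2% hematocrit, 0.05% parasitemia final), exposed to compound two generations (96 h, 37 C, 5% CO2).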
Cycloheximide cs: Cycloheximide Counterscreen for Small Molecule Inhibitors of Shiga Toxin | AID 2314, 2010 | cell reporter, cycloheximide protein synthesis inhibition counterscreen | max response, % | 300,000 compounds, 12% hits; in the data active = max response mostly above about 13%, no sharp cut-off; inactive = mostly below about 14%; note: read at 38.3 µM for the half of the compounds with a filed dose; 0% is about no effect
HCMV antiviral: qHTS Assay for inhibitors of the human cytomegalovirus (HCMV). activity change, negative = inhibition, % at 57.5 µM. HFF cells, HCMV-luciferase reporter, 72 h; active compounds read low. 410,000 compounds, 4.5% hits; in the data active = activity change below about -60%; inconclusive = no clear call, values can overlap the other calls; inactive = above about -39%; note: % is set by controls: 0 for no effect and ±100 for the full control effect
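Compounds were evaluated in HFFs infected with an HCMV luciferase reporter virus (MOI 1 PFU/cell). Luciferase in lysates collected 72 h post infection served as the replication measure.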
Shiga inhibitor: A qHTS for Small Molecule Inhibitors of Shiga Toxin; Vero cells, Shiga toxin protein synthesis inhibition reporter; 290,000 compounds, 9.2% hits; inhibition, % at 38.7 µM; in the data active = inhibition mostly above about 28%, no sharp cut-off; inactive = mostly below about 43%; note: 0% is about no effect
Active calls of the source: *; ? = inconclusive; nt = no result shown; + = active, no number. Unless noted, calls come from the whole dose curve; as a rule, active = well fitted inhibition curve with a large enough effect; inconclusive = small, poorly fitted or top-dose-only effect, or another doubt; inactive = no such curve, though single readings can be large or run the other way.

SMILES	Pf growth 48h	Pf growth 96h	Cycloheximide cs	HCMV antiviral	Shiga inhibitor
CC(C)(C)c1nc(CN2CCOCC2)ccc1O	?	-1%	-4	-1	-8
Cc1cc(C)cc([C@H]2C[C@]34CN(C(=O)OC(C)(C)C)S(=O)(=O)[C@H]3C[C@H]2O4)c1	nt	nt	nt	-12	nt
S=C(NCc1ccc(Cl)c(Cl)c1)Nc1ccc2c(c1)OCO2	12%	17%	-2	-29	-10
CC(=O)NCCc1ccc(S(=O)(=O)Nc2ccc3c(c2)OCCO3)cc1	nt	nt	nt	-64*	nt
Cc1ccc(S(=O)(=O)CC(=O)NC(C)(C)C)cc1	7%	3%	-4	53	18
Cn1cc(S(=O)(=O)N2CCCCC2)cc1C(=O)NCc1ccc(Cl)cc1	nt	nt	7	55	13
O=C(NCCc1ccc(Cl)cc1)c1cccc(S(=O)(=O)N2CCCC2)c1	nt	nt	nt	5	nt
COc1cccc(-c2nc(-c3ccccc3)c(-c3ccccc3)[nH]2)c1OCC(=O)O	?	183%	-1	2	-4
CCc1cccc(NS(=O)(=O)c2c(C)nc3sc(CC)nn3c2=O)c1	28%	?	-1	-27	-1
CC(C)Cc1cc(C(=O)Nc2sc3c(c2C#N)CCC3)no1	nt	?	0	-13	-9
CCOc1ccc(NC(=O)Cn2c(=O)n(CCC(=O)NCCc3ccccc3)c(=O)c3ccccc32)cc1	nt	nt	nt	15	nt
Cc1ccc(-c2csc(NC(=O)/C=C/c3cccs3)n2)cc1C	?	?	-5	39	-2
O=c1c2c(nc3cc(-c4ccc(F)cc4)[nH]n13)CCC2	-4%	?	101*	41	100*
COc1ccc(Oc2nccc(-c3ccc(Cl)cc3)n2)cc1	51%	68%	0	-37	9
O=C(CSc1nc(-c2ccccc2)nc2c1Cc1ccccc1O2)N1CCCCC1	nt	nt	nt	16	nt
CC(C)(C)NC(=O)CC1C[C@H](C(=O)N2CCOCC2)[C@@]2(CCC3CCCC3)c3[nH]c4ccccc4c3CCN2C1=O (some centres undefined)	nt	nt	nt	-3	nt
COc1c2ccccc2nn1CCCCCO	nt	nt	nt	3	nt
Oc1ccc(C(=S)N2CCCCC2)cc1Cl	14%	-18%	-1	-75*	-11
CCc1nnc(NC(=O)NCN2C(=O)C3C4C=CC(C4)C3C2=O)s1 (centres undefined)	3%	?	-3	-8	11
CSc1nc(O)c(C(c2ccc(C)cc2)c2c(O)nc(SC)[nH]c2=O)c(=O)[nH]1	-22%	8%	5	-20	1
COc1cc2c(cc1OC)CN(c1nc(CN3CCCCC3)nc3sc4c(c13)CCCC4)CC2	3.3µM*	1.9µM*	-4	37	-5
Cc1oc(C(=O)O)cc1COc1cccc2ccccc12	5%	2.3µM*	-2	11	-4
CN(CCCN1CCOCC1)C(=O)c1cc(COc2c(F)cccc2F)on1	-9%	40%	3	10	11
CCOC(=O)c1c(C)oc2c1c(C(c1ccccc1)N1CCOCC1)c(O)c1ccccc12 (centres undefined)	nt	?	71*	198	141*
O=[N+]([O-])c1ccc(COc2cccc(CNc3ccc(F)cc3)c2)cc1	6%	-78%	35*	3	37*
SMILES	Pf growth 48h	Pf growth 96h	Cycloheximide cs	HCMV antiviral	Shiga inhibitor
CCCCN(CCCC)S(=O)(=O)c1ccc(NC(=O)c2ccc([N+](=O)[O-])cc2Cl)cc1	?	1%	11	-78*	-13
Cc1ccc(Oc2nnc(-c3cccs3)c3ccccc23)cc1C	?	?	-2	-62*	4
CC(O)c1nc2ccccc2n1CCCc1ccccc1 (centres undefined)	-40%	-13%	-2	115	-14
CCCCN(CC)CCCNC(=O)c1c(C)oc2ncnc(N3CCOCC3)c12	nt	nt	nt	-66*	nt
COc1ccc2c(c1)c(C(C)=O)c(C)n2CCc1ccccc1	-7%	-8%	-6	-91*	-4
CC(=O)c1cnc2cc(-c3ccccc3)nn2c1C	232%	?	43*	22	57*
Cc1ccc(-c2nnc(COC(=O)c3cc(=O)[nH]c4ccccc34)o2)cc1	5%	41%	-1	36	-12
C/C(=N\NC(=O)c1ccc(Cl)cc1)c1cccs1	200%	87%	19*	-5	57*
N#Cc1nc(-c2ccccc2Cl)oc1NCc1ccco1	1%	nt	22*	22	47*
Cc1[nH]c2ccccc2c1/C=N/Nc1nc2ccccc2[nH]1	?	3%	43*	-98*	112*
COc1ccc(-n2c(C)cc(C(=O)Cn3nnc4ccccc4c3=O)c2C)cc1	?	-30%	15*	?	18
COc1ccc(C(=O)COC(=O)[C@H](C)Nc2ccc(C(F)(F)F)cc2[N+](=O)[O-])cc1	6%	nt	0	61	0
Cc1cccc(OCC(=O)NCC2(N3CCN(C)CC3)CCCCC2)c1	nt	nt	nt	-32	nt
CCOc1cccc(-c2nn(-c3ccccc3)cc2/C=C(/C#N)C(=O)NCCCn2ccnc2)c1	2.6µM*	?	-2	?	-1
Cc1ccc(SCc2ccc(C(=O)N3CCCC3)cc2)cc1	98%	1%	39*	28	96*
NC(=O)c1ccc(NC(=O)c2ccc3c(c2)OCO3)cc1	nt	128%	37*	102	112
O=C(NCCNC(=O)c1ccc(Cl)cc1Cl)c1ccccn1	35%	-19%	-4	-15	-2
CC(C)CCN(C(=O)CCSc1ccc(F)cc1)c1c(N)n(Cc2ccccc2)c(=O)[nH]c1=O	9.3µM*	?	nt	-9	nt
CCCc1cc(=O)c2ccc(OCC(C)=O)cc2o1	63%	0%	2	-17	3
O=C(CNc1ccc(Oc2ccccc2)cc1)N1CCOCC1	42%	36%	12*	5	36*
COc1ccc(-n2ccnc2SCC(=O)NO)cc1	1.3µM*	?	-5	0	-3
O=C(COC(=O)c1cc(-c2cccs2)nc2ccccc12)NC1CCS(=O)(=O)C1 (centres undefined)	-1%	-10%	-5	2	26
CC(=O)c1c[nH]c(C(=O)NCc2cccc(C(F)(F)F)c2)c1	-13%	0%	-1	-3	-4
COCCNC(=O)CN(C(=O)Cn1nnc2ccccc21)c1ccccc1C	11%	13%	-3	-29	-2
CCOc1ccc(NC(=NCc2ccc3c(c2)OCO3)SC2CC(=O)N(c3ccc(OCC)cc3)C2=O)cc1 (centres undefined)	?	3.7µM*	63*	2	+
CC1CN(S(=O)(=O)c2cccc(C(=O)Nc3cc(Cl)ccc3N3CCOCC3)c2)CC(C)O1 (centres undefined)	9.3µM*	9.3µM*	nt	?	nt
COC(c1ccc(Cl)cc1)(c1ccc(Cl)cc1)C(Oc1nc(C)cc(C)n1)C(=O)O (centres undefined)	41%	-27%	-3	?	-4
